# In the supplement of paper PMC10338343:
# ± gives the standard deviation.
# System: MILI (PIWIL2) piRISC loaded with L1MC piRNA (26 nt)
# Test: pre-steady-state target cleavage rate (min^-1); guide: L1MC piRNA 5'p-UAACUAAAUACUAUGCAAGCUGUAGG; MIWI and MILI are mouse PIWI proteins and EfPiwi is from a freshwater sponge; tags in brackets are library labels; higher = faster piRNA-guided slicing of the target
# Conditions: auxiliary factor: 500 nM mouse GTSF1
# How it was run: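 Cleave-'n-Seq: 1 nM active affinity-purified piRISC with one synthetic guide and 0.1 nM transcribed, DNA-blocked target RNA library were mixed, with or without 500 nM GTSF1 partner protein, in HEPES–potassium acetate buffer at 33 °C for 0–8 or 0–960 min. Uncleaved targets were sequenced and normalised to depth and to weakly complementary targets, three trials were pooled, and k3 was capped at 0.0001 min^-1. The pre-steady-state cleavage rate was fitted […].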
row,Sequence,pre-steady-state target cleavage rate
1,UCCUGGAUGUCGAUGCAUAGUAUUUAAUUA,0.0256 ± 0.0092
2,UCCUGGUACAGCUUGCAUAGUAUUUCGUUA,0.114 ± 0.037
3,UCCUGGAUGAGCUUGCAUUGUUUUUAGUUA,0.0047 ± 0.0044
4,UCCUGGAUGUCGUUGCAUAGUAUUUAUUUA,0.0344 ± 0.011
5,UCCUGGAUCAGCUUGCAUAGUAAUUACAAA,0.145 ± 0.04
6,UCCUGGAUGUCGAUGAAUAGUAUUUAGUUA,0.00887 ± 0.0033
7,UCCUGGAUGAGCUUGCAUAGUAUUUGUUA,0.118 ± 0.028
8,UCCUGGAACAGCUUGCAUAGUAUAAUCAAA,0.0568 ± 0.016
9,UCCUGGAUCAGCAUGCAUAGUAUUUUCAAA,0.0716 ± 0.018
10,UCCUGGAUGUGCAUGCAUAGAAUUUAGUUA,0.00714 ± 0.0044
11,UCCUGGAUGUCCUUGGUUAGUAUUUAGUAA,0.0915 ± 0.022
12,UCCUGGAACAGCUUGCAUACUAUUUUCAAA,0.0161 ± 0.0061
13,UCCUCCUACAGCUUGGUUAGUAUUUUCAAA,0.0137 ± 0.007
14,UCCUGGAACAGCUUGGUAAGUAUUUAGAAA,0.0429 ± 0.015
15,UCCUGGAUGUCCUUGCAUUGUAUUUUGUUA,0.0388 ± 0.013
16,UCCUGCUUGUGCUUGCAUAGUAUUUAGAAA,0.0115 ± 0.0056
17,UCCUGGAUGAGCUUGCAUAGUAUAAAGUAA,0.0682 ± 0.02
18,UCCUGGAUGAGCUUGCAUAGUUUUUACUUA,0.00548 ± 0.0051
19,UCCUGCUACAGCUACCAUAGUAUUUAGUAA,0.158 ± 0.029

row,Sequence,pre-steady-state target cleavage rate
1,UCCUCCUACAGCUAGCAUAGAAUUUAGUUA,0.0602 ± 0.011
2,UCCUGGAUGUCCUUGCAAUAGUAUUUAGUUA,0.00466 ± 0.0043
3,UCCUGGAUGAGCUUGCAUAGUUUUUAGUAA,0.0181 ± 0.0068
4,UCCUGGAUGUGCUUGGAUAGUAUUUUGUUA,0.0685 ± 0.02
5,UCCUGGAACAGGAAGCAUAGUAUUUAGAAA,0.049 ± 0.011
6,UCCUGGAUGUCGAUGCAUAGUAUUUAGUCUA,0.0115 ± 0.0055
7,UCCUGCUACAGCUUGCAUAGAUUUUACAAA,0.00852 ± 0.0044
8,UCCUGGAUGAGCUUGCAAAGUAUUUACUUA,0.046 ± 0.014
9,UCCUGGAUGUCCUUGCAUAGUUUUUAGAUA,0.00584 ± 0.0044
10,UCCUGGAUGAGCUUGCAUAGUAUUUUGAAA,0.0223 ± 0.0096
11,UCCUGCUACAGCUUGCAAUCUAUUUUCAAA,0.00419 ± 0.0036
12,UCCUGGAUGUGCUUGCAAAGUAUUUAGAAA,0.0118 ± 0.0048
13,UCCUGGAACAGCUUGCAUUGUAUUUACAAA,0.00788 ± 0.0043
14,UCCUGGAUGACGUUGCAUAGUAUUUAGUAA,0.136 ± 0.022
15,UCCUGGUAGAGCUUGCAUAGAAUUUAGUUA,0.0311 ± 0.0054
16,UCCUCCUACAGCUUGCAUAGUAUAAUCAAA,0.122 ± 0.029
17,UCCUGGAUCAGCUUCGAUAGUAUUUACAAA,0.00974 ± 0.005
18,UCCUGGAUGAGCUUGCUUAGAAUUUAGUUA,0.0121 ± 0.0047
19,UCCUGGAUGUCGAUGCAUAGUAUUCUAGUUA,0.115 ± 0.023
